This is part of a sample that, as a whole, favours compounds with a hit. Of some 83,000 tested, about 20% had one in any assay.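 Plates (96-well) were seeded with cells, treated with compound at one concentration, and incubated for 48 hours before percent growth was determined.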 Values without a mark were called inactive. The source made the active and inactive calls. Rule for the calls: active = growth percent below 10; inactive = the rest.
Key:
Test in all cases: NCI-60 one-dose screen, 48 h (100 = growth as untreated, 0 = no growth, -100 = all killed)
Settings in all cases: 10 µM unless noted
T-47D breast = test system: T-47D breast
BT-549 breast = test system: BT-549 breast
MDA-MB-435 melanoma = test system: MDA-MB-435 melanoma
SW-620 colon = test system: SW-620 colon
MCF7 breast = test system: MCF7 breast
HCT-116 colon = test system: HCT-116 colon
HCC-2998 colon = test system: HCC-2998 colon
KM12 colon = test system: KM12 colon

SMILES	growth (T-47D breast)	growth (BT-549 breast)	growth (MDA-MB-435 melanoma)	growth (SW-620 colon)	growth (MCF7 breast)	growth (HCT-116 colon)	growth (HCC-2998 colon)	growth (KM12 colon)
COc1ccccc1/C=C/C(=O)c1nnn(-c2ccc(F)cc2)c1C	54.9%	62%	23.4%	19.9%	7.51% (active)	10.7%	81.3%	32.6%
CC1=C(C)C(=O)C(Nc2cccc(C(=O)OC(C)(C)C)c2)=C(Cl)C1=O	4.99% (active)	106%	103%	88.7%	46.3%	72.6%	99%	99.2%
C#Cc1nc(/C=C\CCCCCCC(=O)NO)cs1	42.3%	87.5%	45.9%	23.9%		20.5%	98.8%	41.2%
COc1ccc(-c2cnc(NC(=O)CCCCCCNC(=O)C(O)(O)C(F)(F)F)s2)cc1	0.87% (active)	-11.9% (active)	5.55% (active)	0.251% (active)		-9.91% (active)	-46.5% (active)	-47.8% (active)
O=S(=O)(Oc1ccc(-c2cn3ccoc3n2)cc1)c1cccc(C(F)(F)F)c1	85.5%	98.8%	101%	103%		102%	99.8%	
CC(C)NC(=O)c1cc(-c2ccc(NC(=O)Nc3ccc(F)c(C(F)(F)F)c3)cc2)nc2cccnc12	80.3%	100%	91.3%	106%		81.9%	115%	89.6%
N#Cc1c(-c2cccs2)cc(-c2cnccn2)nc1SCC(=O)N/N=C/c1cccs1	50.1%	42.5%	51%	43.2%		0.402% (active)	43.1%	47.6%
O=C(O)CC1CCN(c2ccc3nnc(Cl)n3n2)CC1	96.8%	101%	105%	102%		103%	107%	98.1%
COc1cc2cc(Oc3ccc(NC(=O)Nc4ccc(F)c(C(F)(F)F)c4)cc3)c(C)nc2cc1OCCN(C)C	91.4%	99%	98.2%	53.7%	-89.6% (active)	107%	104%	102%
C#CCOc1ccc(/C=N/Nc2nc(-c3ccc(OC)cc3)cs2)cc1	68.7%	89.1%	79.3%	93.3%		71.4%	103%	78.8%
CN1c2ccccc2Sc2cc(/C=N/Nc3ccnc4cc(Cl)ccc34)ccc21	87.4%	99%	62.9%	84.8%	49.4%	57.3%	110%	86.8%
CCc1cccc2c3c(sc12)C(c1ccc(F)cc1)C(C#N)=C(/N=C/c1ccc(Cl)cc1)O3 (centres undefined)	30.7%	2.79% (active)	-5.71% (active)	37.6%	14%	11.4%	10.3%	16.1%
C#C[C@]1(O)CC[C@H]2[C@@H]3CC=C4c5sc(Nc6ccc(C)cn6)nc5CC[C@]4(C)[C@H]3CC[C@@]21C	18.9%	-12.7% (active)	-51.8% (active)	-53.1% (active)		5.1% (active)	19.2%	-35.5% (active)
O=c1nc(Nc2ccc([N+](=O)[O-])cc2O)sc2ccccc12	31.1%	50.6%	-42.9% (active)	22.3%		20.2%	62.4%	
CCOC(=O)Nc1ccc2c(ccn2C(=O)c2cccc(F)c2)c1	45.2%	26.1%	-45.4% (active)	26.3%		25.6%	43.8%	24.6%
CN1CCN(c2ccc(Nc3nc(NCCNS(=O)(=O)c4ccc(Cl)cc4)c4sccc4n3)cc2)CC1	84.3%	111%	95.4%		83.2%	58.5%	108%	93.7%
O=C(CN1CCN(c2cc(=O)[nH]c3ccc(F)cc23)CC1)N(c1ccccc1)c1ccccc1	97.4%	104%	102%		96.7%	98%	106%	107%
CC1=C(C)C(=O)C(Nc2ccc(C)c(C)c2)=C(Br)C1=O	41.6%	100%	103%	103%		34.7%	96.4%	99.8%
COc1cccc2c1[C@H](OC)[C@]13O[C@@]1(C2=O)[C@H](O)[C@H](C)[C@@](O)(C(=O)[C@@H]1O[C@H]1C)[C@@H]3O	-11.8% (active)	-39.6% (active)	-72.7% (active)		-21.3% (active)	-26.8% (active)	-79.3% (active)	-31.1% (active)

SMILES	growth (T-47D breast)	growth (BT-549 breast)	growth (MDA-MB-435 melanoma)	growth (SW-620 colon)	growth (MCF7 breast)	growth (HCT-116 colon)	growth (HCC-2998 colon)	growth (KM12 colon)
O=C(/C=C/c1cccc(C(F)(F)F)c1)Nc1cccc(C(F)(F)F)c1	-6.89% (active)	118%	48.5%		30.9%	21%	57.4%	24.4%
CCc1nnc(NC(=O)c2cc(-c3ccc(Cl)cc3Cl)oc2C)s1	61.7%	90.4%	90.6%	93.3%		42.2%	111%	72.7%
CC(=O)N1N=C(c2cc3ccccc3oc2=O)CC1c1cn(-c2ccccc2)nc1-c1ccc(C)cc1 (centres undefined)	96.4%	117%	102%	98.8%		92.1%	106%	98.6%
O=C(CCCCCCN1CC(=O)N2[C@@H](c3ccc(Cl)s3)c3[nH]c4ccccc4c3C[C@H]2C1=O)NO	27.5%	85.7%	23.9%		14.7%	13%	37.6%	71.9%
NC(=O)c1ncn2c(=O)n(CCF)nnc12	88.8%	110%	82.4%		57.8%	47.4%	56.4%	83.5%
O=C(CSc1nc2ccccc2c(=O)n1-c1ccc(Cl)c(Cl)c1)Nc1ccc(S(=O)(=O)Nc2ccc(Cl)nn2)cc1	85.9%	94.4%	97.8%		95.6%	92%	95.1%	102%
CCN(CC)CCOc1ccc(C(=C(C)c2ccc(OC)cc2)c2ccc(OCCN(CC)CC)cc2)cc1	-45.7% (active)	47.9%	-71.5% (active)		-64.5% (active)	0.525% (active)	3.44% (active)	14.7%
CN1CC[C@@H]2[C@@]3(C)CC[C@H](O)C(C)(C)[C@@H]3CC[C@@]2(C)[C@]2(C)CC[C@@]3(CO)CCC(C)(C)C[C@@H]3C12 (some centres undefined)	79.8%	96.7%	95.7%	90.2%		77.9%	27.5%	96.2%
COc1ccc(C(=O)c2c(N)c(C#N)cn2-c2ccc(Cl)cc2Cl)cc1	92.9%	111%	97.4%		99.4%	97.7%	103%	102%
C/C(=N\NC(N)=S)c1nnn(-c2ccc([N+](=O)[O-])cc2)c1C	92%	95.5%	102%		91.9%	98.6%	100%	96.8%
CC[C@]12C=CCN3CC[C@@]4(c5ccc(OC)cc5N(C)[C@H]4[C@@](O)(C(=O)OC)[C@@H]1OC(=O)CCN1CCc4ccccc4C1)[C@@H]32	84%	93.2%	95.6%	95.6%		90.9%	69.5%	103%
O=C(CCCCCCNC(=O)C(O)(O)C(F)(F)F)Nc1ncc(-c2ccc(Br)cc2)s1	3.85% (active)	-20.5% (active)	6.58% (active)	-16.2% (active)		-26.3% (active)	-54.6% (active)	-67% (active)
Cn1cc(-c2nc(N)nnc2-c2c[nH]c3ccc(Br)cc23)c2cc(F)ccc21	74.8%	96.9%	50.5%	95.1%		100%	122%	74.7%
O=C(CSc1nnc(-c2ccc(Cl)cc2)n1-c1ccccc1)Nc1cccc(F)c1	3.95% (active)	50.4%	49.6%		39%	-13.8% (active)	59.7%	53.3%
O=C1C(SCc2ccccc2)=C(Cl)CN1c1ccccc1	88%	108%	96.8%		40.6%	88.5%	103%	98.3%
CN1CCC[C@]2(C)[C@H]3CC[C@@H]4[C@@H]5[C@H]6OC[C@@]5(CCC6(C)C)CC[C@@]4(C)[C@]3(C)CC[C@H]2C1(C)C	54.9%	96.8%	69.8%	23.2%		15.4%	45.8%	79.1%
CC(=O)c1cc(C(=O)N2c3ccccc3Sc3ccccc32)n2c1ccc1ccccc12	75.5%	52.6%	3.08% (active)		30.5%	25.6%	87.8%	
CC(=O)C1=C(C)NC(NNc2ccccc2)=NC1c1ccc([N+](=O)[O-])cc1 (centres undefined)	83.3%	103%	77%		75%	85.7%	97%	67.3%
Cc1ccc2c(n1)C(=O)C(Cl)=C(Nc1cccc(C)c1C)C2=O	-56.7% (active)	44%	-86.5% (active)		-59.3% (active)	-42.9% (active)	51.6%	26.1%

SMILES	growth (T-47D breast)	growth (BT-549 breast)	growth (MDA-MB-435 melanoma)	growth (SW-620 colon)	growth (MCF7 breast)	growth (HCT-116 colon)	growth (HCC-2998 colon)	growth (KM12 colon)
CN(C)CCNc1ccc2ncc(C#Cc3cncc(C(=O)Nc4ccc(CN5CCN(C)CC5)c(C(F)(F)F)c4)c3)n2n1	78.7%	-8.5% (active)	40.5%		-51.9% (active)	5.01% (active)	-25.9% (active)	-8.42% (active)
Oc1[nH]c2ccc(Cl)cc2c1N=Nc1nc(N=Nc2c(O)[nH]c3ccc(Cl)cc23)nc(N2CCOCC2)n1	29.3%	-6.36% (active)	63.5%	74.3%		45.4%	75.5%	81.2%
O=C(Nc1ccc(N=Cc2c(O)[nH]c3ccccc23)cc1)Nc1ccc(S(=O)(=O)Nc2ncccn2)cc1	92.2%	103%	101%	103%		92.7%	109%	50.9%
COc1ccc2sc(NC(=O)CCCCCCNC(=O)C(O)(O)C(F)(F)F)nc2c1	8.02% (active)	7.95% (active)	1.37% (active)		9.01% (active)	0.844% (active)	-45.9% (active)	-15.1% (active)
CC(Nc1ncnc2ccc(-c3cnc4cnccn34)cc12)c1ccccc1 (centres undefined)	17.5%	47.9%	69.1%		33.5%	72.3%	80.7%	41.6%
O=C1/C(=C/C=C/c2ccco2)SC(=S)N1Cc1ccccc1	75.6%	110%	92.7%		28.4%	91%	99.7%	78.6%
Brc1cc(-c2cc(-c3ccc4c(c3)OC=CO4)[nH]n2)cs1	62.1%	109%	28.4%	82.1%		84.1%	94.7%	64.2%
N#C/C(=N\Nc1ccc(F)cc1)C(=O)Nc1cc(-c2ccccc2)nn1-c1ccccc1	-5.1% (active)	7.63% (active)	6.98% (active)		0.117% (active)	7.78% (active)	19.5%	9.32% (active)
Cc1ccc(NC(=O)/C=C/c2ccc(OCCCOc3ccc4c(C)cc(=O)oc4c3)cc2)cc1	70.3%	98.7%	77.1%		73.4%	78.9%	80.5%	84.8%
Cn1ncc2c(C(=O)c3ccc(F)cc3)nc(C(C)(C)C)nc21	102%	98.4%	97.9%		93.6%	95.3%	103%	100%
COc1ccc2[nH]cc(-c3nn4cc(-c5ccncc5)nc4s3)c2c1	7.81% (active)	74.8%	90.2%		11.2%	52.8%	81.4%	64.1%
CN1CCN(Cc2ccc(/C=N/Nc3ccnc4cc(Cl)ccc34)cc2)CC1	103%	123%	93.6%		54.7%	37%	67.8%	74.8%
CNC(=O)c1cc(N2CCc3cc(NC(=O)Nc4ccc(N5CCOCC5)c(C(F)(F)F)c4)ccc32)ccn1	28.1%	-12.6% (active)	41.5%		12.4%	2.52% (active)	22%	11.1%
CCN(CC)c1ccc(/C=N/NC(=O)c2ccc(NS(C)(=O)=O)cc2)c(O)c1	26.3%	11.6%	28.8%	36.9%		21.7%	38.5%	15.2%
CN1CCN(c2ccc(Nc3nc(NCCCNS(=O)(=O)c4ccc(C(F)(F)F)cc4)c4sccc4n3)cc2)CC1	-29% (active)	-88.1% (active)	-62.4% (active)	-33.5% (active)		-73.8% (active)	-63.5% (active)	-25.2% (active)
CN(C)c1cccc2c(S(=O)(=O)Nc3cccc(-c4csc(NC(=O)CCCCCN5CCN(CCO)CC5)n4)c3)cccc12	82.7%	87.5%	65.6%	98.4%		36.2%	90.3%	88.6%
O=C(NCCNc1cc(-c2cn(-c3ccccc3)nc2-c2cccc(O)c2)ccn1)Nc1cc(C(F)(F)F)cc(C(F)(F)F)c1	90.5%	99.4%	98.4%	101%		89.5%	96.2%	1.09% (active)
CCN(CC)S(=O)(=O)c1ccc(-c2nc(C(Cl)Cl)nc3cc(-c4ccc(F)cc4)nn23)cc1	28%		25.6%	23.5%	19.4%	28.6%	7.38% (active)	9.84% (active)

— PubChem BioAssay (NCI)
